Measurements reported in PubChem BioAssay AID434970 (Sanford-Burnham Center for Chemical Genomics, 2010).
Screen size: about 11,000 compounds; about 310 (2.8%) were called active. Cut-off read from the data, not from the text of the source: active = activity change below about -85%; inactive = the rest. The entries come from a sample that favours actives as a whole.

What follows are compounds tested on intestinal alkaline phosphatase [Mus musculus] (assay: activators of mouse IAP, confirmation, biochemical, luminescence, single concentration (AID 434970)). Conditions: purified mouse IAP, CDP-Star luminescence, 30 min, at 10 µM; activation factor: measured here: IAP activation factor, stronger effect = higher value; activity change, negative = activation: stronger effect = lower value.

| Compound | activation factor | activity change, negative = activation |
| --- | --- | --- |
| C[C@@H]1CN([C@@H](C)CO)C(=O)Cc2cc(NC(=O)Nc3cccc4ccccc34)ccc2O[C@@H]1CN(C)S(C)(=O)=O | 1.46 | -46.2% (inactive) |
| COC(=O)c1sccc1NC(=O)C12CC3CC(CC(C3)C1)C2 | 1.03 | -2.7% (inactive) |
| O=C(Nc1ccccc1)Nc1ccc(-n2ccc(C(F)(F)F)n2)cc1 | 1.6 | -60% (inactive) |
| C[C@@H]1CN([C@@H](C)CO)C(=O)c2cc(NC(=O)Nc3ccc4c(c3)OCO4)ccc2O[C@H]1CN(C)S(=O)(=O)c1ccc(F)cc1 | 1.65 | -64.8% (inactive) |
| COc1cccc(-c2cc(C(F)(F)F)n3ncc(C(=O)NCC4CCCO4)c3n2)c1 (stereo not given) | 1.05 | -4.65% (inactive) |
| COc1ccccc1[C@H]1C(c2ccccc2)=NN(c2ccccc2)[C@@H]1CO | 1.99 | -99.2% (active) |
| COc1ccc2[nH]c3c(c2c1)CCN1C(=O)C(CC(=O)NCc2cccc(C(F)(F)F)c2)C[C@H](C(=O)N2CCOCC2)[C@@]31C (stereo not given in full) | 1.08 | -8.45% (inactive) |
| COc1cc(CNc2ncnc3c2[nH]c2ccc(C)cc23)cc(OC)c1 | 2.97 | -197% (active) |
| COC(=O)c1cccc(NC(=O)Nc2ccc(Cl)c(Cl)c2)c1 | 1.89 | -88.6% (inactive) |
| CC(C)c1ccc(NC(=O)NC2CCN(CC(=O)Nc3cccc4ccccc34)CC2)cc1 | 3.72 | -272% (active) |
| Cc1ccc(NC(=O)C2CCN(S(=O)(=O)c3ccc4c(c3)NC(=O)C(C)S4)CC2)cc1Cl (stereo not given) | 1.71 | -71.1% (inactive) |
| COc1cccc(NC(=O)Nc2cccn(Cc3ccccc3)c2=O)c1 | 1.01 | -1.1% (inactive) |
| Cc1cccc(NC(=O)NC2CCCc3ccccc32)c1 (stereo not given) | 3.36 | -236% (active) |
| COc1ccc(NC(=O)Nc2ccc3c(c2)C(=O)N([C@H](C)CO)C[C@H](C)[C@@H](CN(C)S(=O)(=O)c2ccccc2)O3)cc1 | 1.98 | -97.7% (inactive) |
| COc1ccc(C2CC(c3ccccc3F)=NN2c2ccc(S(N)(=O)=O)cc2)cc1 (stereo not given) | 2.13 | -113% (active) |
| CC1OC23CCCCC2C(C#N)(C(=N)O3)C1(C#N)C#N (stereo not given) | 0.959 | 4.1% (inactive) |
| CCn1c(CNc2ccc(OC)cc2)nnc1SCC(=O)Nc1ccc(F)cc1 | 1.08 | -7.7% (inactive) |
| COc1cc2c3c(c1)C1(C(=O)N3C(C)(C)C=C2C)C(C#N)=C(N)Oc2cc(O)ccc21 (stereo not given) | 1 | -0.3% (inactive) |
| Cc1ccc(NC(=O)NCC2CCN(Cc3cccc(Cl)c3)CC2)c(Cl)c1 | 2.2 | -120% (active) |
| O=S(=O)(c1ccc(F)cc1)N1CCN(CC(O)COCc2cccs2)CC1 (stereo not given) | 0.928 | 7.2% (inactive) |
| CC[C@]12c3[nH]c4ccc(OC)cc4c3CCN1C(=O)C(CC(=O)NCCC1=CCCCC1)C[C@@H]2C(=O)N1CCN(C(=O)C2CC2)CC1 (stereo not given in full) | 1.01 | -1.4% (inactive) |
| COc1ccc(C2CC(c3ccccc3C(F)(F)F)=NN2c2ccc(S(N)(=O)=O)cc2)cc1 (stereo not given) | 2.21 | -121% (active) |
| COc1ccccc1NC(=O)CCNS(=O)(=O)c1ccc2[nH]c(=O)oc2c1 | 0.265 | 73.5% (inactive) |
| N#CCc1ccc(NC(=O)Nc2cccc(Cl)c2)cc1 | 1.88 | -87.6% (inactive) |
| CCO/C(C)=C1\N=C(c2ccc(Cl)cc2)OC1=O | 1.06 | -5.85% (inactive) |
| CN(c1cccc(NC(=O)Nc2ccc(Cl)cc2)c1)S(C)(=O)=O | 1.91 | -91.2% (inactive) |
| Cc1cccc(NC(=O)Nc2ccc3c(c2)CCC3)c1 | 1.41 | -41.4% (inactive) |
| CCn1nc(C)c(CN2CCC(C(=O)Nc3cccc(-c4cccc(F)c4)c3)CC2)c1C | 3.08 | -208% (active) |

| Compound | activation factor | activity change, negative = activation |
| --- | --- | --- |
| CCOC(=O)C1=CN(Cc2ccco2)S(=O)(=O)N(CC)C1c1ccc(C(F)(F)F)cc1 (stereo not given) | 0.893 | 10.7% (inactive) |
| C[C@H](CO)N1C[C@H](C)[C@@H](CN(C)S(=O)(=O)c2cccs2)Oc2ccc(NC(=O)Nc3ccc4c(c3)OCO4)cc2C1=O | 1.88 | -87.5% (inactive) |
| CCn1c(SCC(=O)Nc2nccs2)nnc1-c1cc2cccc(OC)c2o1 | 0.881 | 11.9% (inactive) |
| Cc1ccc(C(=O)Nc2nnn(C)n2)cc1 | 1.1 | -10.2% (inactive) |
| COc1ccc(-c2nnc(SCC(=O)N3CCOCC3)n2C)cc1OC | 1.07 | -7.45% (inactive) |
| COc1ccc(CNC(=O)NCc2ccc(OC)c(OC)c2)cc1OC | 1.09 | -9% (inactive) |
| Cc1onc(-c2ccccc2)c1C(=O)NCc1cccs1 | 1.01 | -0.85% (inactive) |
| COc1cc(/C=C(\C#N)c2nc3ccc(C)cc3[nH]2)c([N+](=O)[O-])cc1OC | 0.806 | 19.4% (inactive) |
| CCN([C@H](CO)CC(C)C)S(=O)(=O)c1ccccc1 | 1.09 | -8.75% (inactive) |
| O=C(Nc1cccc(Cl)c1)Nc1ccc2c(c1)OCO2 | 2.46 | -146% (active) |
| FC(F)Oc1ccc(NC(=S)NC2CCSc3ccccc32)cc1 (stereo not given) | 2.75 | -175% (active) |
| CCc1ccc(NC(=O)NC2CCCCCCC2)cc1 | 3.13 | -213% (active) |
| O=C1CC(c2ccco2)Sc2nc3ccccc3n21 (stereo not given) | 0.801 | 19.9% (inactive) |
| O=C(C[C@H]1C[C@H](C(=O)N2CCOCC2)[C@@]2(CCC3CCCC3)c3[nH]c4cc(-c5ccco5)ccc4c3CCN2C1=O)NCCc1ccccn1 | 1.17 | -17.2% (inactive) |
| COc1cc(OC)c2c(-c3cccc(-c4ccc(OC(F)(F)F)cc4)c3)cc(=O)oc2c1 | 0.834 | 16.6% (inactive) |
| N#C/C(=C1/CCCCCN1)c1nc2ccccc2[nH]1 | 1.08 | -7.65% (inactive) |
| CCOC(=O)c1ccc(NC(=O)C2CCN(S(=O)(=O)CC)CC2)cc1 | 0.952 | 4.8% (inactive) |
| Fc1cc(NC(=S)NCc2ccc(CNC(=S)Nc3ccc(Cl)c(F)c3)cc2)ccc1Cl | 1.44 | -44.1% (inactive) |
| O=C(Nc1ccccc1)Nc1ccc(Br)c(Cl)c1 | 1.82 | -82.4% (inactive) |
| COc1ccc(OC)c(NC2=NC3(CCCC3)N=C(N)N2)c1 | 1.22 | -21.9% (inactive) |
| COc1ccc(C2=NOC(Cn3nc(-c4ccccc4)cc3C(=O)NCc3cccc(Br)c3)C2)cc1 (stereo not given) | 2.12 | -112% (active) |
| CCS(=O)(=O)n1nc(-c2ccccc2)nc1N | 0.926 | 7.4% (inactive) |
| N#Cc1c2c(c(NCCCN3CCOCC3)n3c1nc1ccccc13)CCC2 | 0.904 | 9.6% (inactive) |
| Cc1cc(NCCCn2ccnc2)n2c(nc3ccccc32)c1C#N | 1.02 | -2.25% (inactive) |
| CCC1CCCCN1CCCNC(=O)CNC(=O)Cn1ccc2ccccc2c1=O (stereo not given) | 0.926 | 7.35% (inactive) |
| CC[C@]1(C(=O)OC)[C@H]2C(=O)N(C)C(=O)[C@H]2[C@H]2CN=C(SCc3ccc(C#N)cc3)N21 | 1.07 | -6.55% (inactive) |
| O=C(Nc1ccc(F)cc1F)Nc1csc2ccccc12 | 1.77 | -77.3% (inactive) |
